From PubChem BioAssay (NCATS)
Inconclusive results are not listed. The source made the active and inactive calls. Unless noted, the call rests on the fitted dose curve; in most records, active means well fitted curve in the direction sought with a large enough effect; inconclusive means small, poorly fitted or top-dose-only effect, or another doubt; inactive means no such curve, though single readings can be large; an effect the other way counts as inactive or inconclusive.

What was measured:
[1] = Cellular Toxicity (caspase-3) HepG2 (AID 654); details: HepG2 caspase-3 activation, luminescence, 0% = DMSO only, 100% = tamoxifen; series mostly up to 92.2 µM;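 further: cells exposed to compound for 16 hours before reading; 0% = DMSO alone and 100% = caspase signal from 100 µM tamoxifen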
Summary of the method: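 Concentration-response AC50 values reflect caspase-3/7 induction in HepG2 cells after 16 hours of compound exposure, quantified by luminescence from liberated aminoluciferin and referenced to 100 uM tamoxifen as full stimulation.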

[2] = Cellular Toxicity (caspase-3) Jurkat (AID 655); details: Jurkat caspase-3 activation, luminescence, DMSO = 0%, tamoxifen = 100%; series mostly up to 92.2 µM;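 further: cells exposed to compound for 16 h at 37 °C before reading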
Summary of the method: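 Luminescent Caspase-Glo 3/7 read-out (20 min, room temperature) after 16 h compound treatment at 37 C of 5000 Jurkat cells per well. AC50 derived by Hill-equation fitting, scaled between DMSO basal and 100 uM tamoxifen stimulation.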

[3] = Cellular Toxicity (caspase-3) HUV-EC-C (AID 656); details: HUV-EC-C cells, caspase-3 activation (apoptosis), vehicle = 0, 100 µM tamoxifen = 100%; series mostly up to 92.2 µM
Summary of the method: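 Luminescent Caspase-Glo 3/7 readout after 16 h, 37 °C compound exposure of HUV-EC-C endothelial cells, 1000 per well, complete medium. AC50 derived by Hill fitting, with DMSO as baseline and 100 uM tamoxifen as full activation.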

[4] = Cellular Toxicity (caspase-3) SHSY5Y (AID 657); details: SH-SY5Y caspase-3 activation, DMSO zero, 10 µM staurosporine = 100%; series mostly up to 91.7 µM
Summary of the method: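 Luminescent Caspase-Glo 3/7 read-out, 1 hr room temperature, follows 16 hours of compound treatment of SH-SY5Y cells at 37 °C. Normalization: DMSO basal, 10 uM staurosporine as 100%; AC50 values from Hill-equation concentration-response fits.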

[5] = Cellular Toxicity (caspase-3) BJ (AID 658); details: BJ fibroblasts, luminescence, normalized: DMSO 0%, staurosporine 100%; series mostly up to 91.7 µM
Summary of the method: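 qHTS, BJ fibroblasts, 1000 cells/well; 5 hr preincubation, 16 hr compound, 37 °C; Caspase-Glo 3/7 reagent, 1 hr RT; luminescence. DMSO = 0%, 10 uM staurosporine = 100%. Hill-equation AC50.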

[6] = Cellular Toxicity (caspase-3) MRC-5 (AID 659); details: MRC-5 cells, luminescence, normalized: DMSO 0%, 10 µM staurosporine 100%; series mostly up to 91.7 µM
Summary of the method: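 MRC-5 fibroblasts, 1500/well; 16 h cpd, 37 °C; Caspase-Glo 3/7, 1 h RT; lumi read. Norm: DMSO = 0%, 10 uM staurosporine = 100%. Hill-fit AC50 from qHTS conc-response.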

[7] = Cellular Toxicity (caspase-3) Mesangial (AID 660); details: mesangial cells, normalized: DMSO 0%, 100 µM tamoxifen 100%; series mostly up to 91.7 µM;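 further: combined caspase 3 and 7 activity read by Caspase-Glo luminescence; cells exposed to compound for 16 h before the caspase read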
Summary of the method: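 AC50 values come from Hill-equation fits of caspase 3/7 activation, measured as Caspase-Glo luminescence in human glomerular mesangial cells exposed to compound for 16 h at 37 °C; 100% set by 100 uM tamoxifen.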

[8] = Cellular Toxicity (caspase-3) SK-N-SH (AID 661); details: SK-N-SH caspase-3 activation, qHTS, DMSO as zero, staurosporine as full; series mostly up to 91.7 µM
Summary of the method: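 Apoptosis readout in SK-N-SH neuroblastoma: Caspase-Glo 3/7 luminescence following 16 hr treatment in complete culture medium. Normalization used DMSO and 10 uM staurosporine controls.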

[9] = target: Androgen receptor (Homo sapiens) (UniProt P10275); assay: qHTS assay for small molecule antagonists of androgen receptor signaling (AID 588516; active means well fitted curve in the direction sought with a large enough effect in the signal ratio, with a control signal flat, not every such curve was filed as active; the % refers to the signal ratio; further: on the % scale 0 is the no-effect control and ±100 the full control effect); details: AR-UAS-bla HEK293, beta-lactamase ratio, antagonist mode, 16 h; series mostly up to 76.8 µM
Sequence of Androgen receptor (Homo sapiens) (P10275 whole entry, looked up): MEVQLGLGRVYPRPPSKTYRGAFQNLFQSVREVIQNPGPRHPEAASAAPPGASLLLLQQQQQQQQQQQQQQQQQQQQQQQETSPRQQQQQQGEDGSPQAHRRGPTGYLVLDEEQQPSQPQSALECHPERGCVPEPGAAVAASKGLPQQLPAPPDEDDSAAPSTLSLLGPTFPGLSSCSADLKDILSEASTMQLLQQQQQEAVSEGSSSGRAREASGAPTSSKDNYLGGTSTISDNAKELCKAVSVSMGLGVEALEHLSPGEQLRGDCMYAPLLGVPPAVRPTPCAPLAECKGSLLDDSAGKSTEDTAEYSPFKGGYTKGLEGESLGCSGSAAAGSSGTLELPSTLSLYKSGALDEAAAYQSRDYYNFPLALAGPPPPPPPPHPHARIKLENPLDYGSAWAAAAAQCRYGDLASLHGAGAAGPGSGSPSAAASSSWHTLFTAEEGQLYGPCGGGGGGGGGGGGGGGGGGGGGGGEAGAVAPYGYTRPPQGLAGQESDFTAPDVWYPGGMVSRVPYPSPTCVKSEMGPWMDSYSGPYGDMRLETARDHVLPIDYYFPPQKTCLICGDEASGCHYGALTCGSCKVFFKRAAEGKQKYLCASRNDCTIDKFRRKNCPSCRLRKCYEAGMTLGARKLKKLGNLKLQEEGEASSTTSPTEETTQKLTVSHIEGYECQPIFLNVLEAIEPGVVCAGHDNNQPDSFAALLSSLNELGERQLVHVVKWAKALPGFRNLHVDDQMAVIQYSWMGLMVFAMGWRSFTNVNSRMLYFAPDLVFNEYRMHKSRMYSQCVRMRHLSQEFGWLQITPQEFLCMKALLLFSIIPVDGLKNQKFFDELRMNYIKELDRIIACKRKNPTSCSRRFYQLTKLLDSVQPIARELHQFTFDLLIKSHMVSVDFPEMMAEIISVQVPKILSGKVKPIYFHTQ
Summary of the method: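 Antagonist mode: inhibition of R1881-stimulated (10 nM final) bla reporter in GeneBLAzer AR HEK 293 cells, 16 h at 37C, compounds titrated. IC50 and efficacy from Hill-equation fits of 405/460–530 nm FRET ratios.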

[10] = target: Glucocorticoid receptor (Homo sapiens) (UniProt P04150); assay: qHTS assay for small molecule agonists of glucocorticoid receptor signaling (AID 588532; active means well fitted curve in the direction sought with a large enough effect in the signal ratio, with a control signal flat; the % refers to the signal ratio;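 further: 100% = dexamethasone at 0.1 µM and 0% = DMSO only wells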); details: HeLa MMTV-bla, beta-lactamase ratio, agonist, 18 h; stronger effect = higher value; percent of dexamethasone control, DMSO zero
Sequence of Glucocorticoid receptor (Homo sapiens) (P04150 whole entry, looked up): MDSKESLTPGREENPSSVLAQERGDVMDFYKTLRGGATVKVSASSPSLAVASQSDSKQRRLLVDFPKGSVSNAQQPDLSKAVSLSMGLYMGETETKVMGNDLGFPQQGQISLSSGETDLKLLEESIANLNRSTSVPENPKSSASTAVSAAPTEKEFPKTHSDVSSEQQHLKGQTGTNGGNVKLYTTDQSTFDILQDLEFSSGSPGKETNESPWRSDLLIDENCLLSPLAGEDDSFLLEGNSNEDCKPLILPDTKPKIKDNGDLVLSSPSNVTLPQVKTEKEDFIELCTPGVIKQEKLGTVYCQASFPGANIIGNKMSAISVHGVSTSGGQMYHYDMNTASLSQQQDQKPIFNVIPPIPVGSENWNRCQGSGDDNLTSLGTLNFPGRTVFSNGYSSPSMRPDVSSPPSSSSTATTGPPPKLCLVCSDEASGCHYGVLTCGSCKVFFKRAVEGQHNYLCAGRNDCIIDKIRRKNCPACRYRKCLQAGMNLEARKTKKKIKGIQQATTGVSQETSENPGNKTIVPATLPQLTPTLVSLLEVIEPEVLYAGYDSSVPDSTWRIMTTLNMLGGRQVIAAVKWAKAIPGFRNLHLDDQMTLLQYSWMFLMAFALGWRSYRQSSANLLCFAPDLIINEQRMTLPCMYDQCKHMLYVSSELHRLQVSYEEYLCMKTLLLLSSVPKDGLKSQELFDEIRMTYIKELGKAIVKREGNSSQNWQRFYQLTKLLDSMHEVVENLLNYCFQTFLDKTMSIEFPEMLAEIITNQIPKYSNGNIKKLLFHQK
Summary of the method: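 HeLa GRE-bla reporter cells; 18 h compound exposure at 37 C; 2 h CCF4 loading at room temperature; fluorescence at 460 and 530 nm; EC50 by Hill equation.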

[11] = target: Glucocorticoid receptor (Homo sapiens) (UniProt P04150); assay: qHTS assay for small molecule antagonists of glucocorticoid receptor signaling (AID 588533; active means well fitted inhibition curve with a large enough effect in the signal ratio, with a control signal flat, not every such curve was filed as active; the % refers to the signal ratio;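 further: cells stimulated with 2 nM dexamethasone as agonist; on the % scale 0 is the no-effect control and ±100 the full control effect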); details: HeLa MMTV-bla, GRE beta-lactamase ratio, antagonist mode, 18 h; series mostly up to 76.8 µM
Summary of the method: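 Antagonist-mode qHTS: compound titrations added to GRE-bla HeLa cells, then dexamethasone 2 nM final; 18 h, 37 C. CCF4 FRET fluorescence normalized to dexamethasone and DMSO; IC50 from Hill fit.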

[12] = qHTS assay for small molecule antagonists of retinoid X receptor alpha signaling (AID 588546; active means well fitted inhibition curve with a large enough effect in the signal ratio, with a control signal flat, not every such curve was filed as active; the % refers to the signal ratio;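 further: cells stimulated with 9-cis-retinoic acid as agonist; on the % scale 0 is the no-effect control and ±100 the full control effect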); details: HEK293T RXRa-UAS-bla, beta-lactamase ratio, antagonist mode; measured here: W530 green channel, cytotoxicity proxy
Summary of the method: (§1)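 Beta-lactamase reporter inhibition, read as CCF4 fluorescence ratio (ex 405, em 460/530 nm) after 2 h at RT. HEK293T UAS-bla cells, 2500/well, were stimulated with 9-cis-RA at 500 or 100 nM final alongside test compound for 18 h at 37 C.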

[13] = target: Retinoic acid receptor RXR-alpha (Homo sapiens) (UniProt P19793); assay: as above; details: HEK293T RXRa-UAS-bla, beta-lactamase ratio, antagonist mode
Sequence of Retinoic acid receptor RXR-alpha (Homo sapiens) (P19793 whole entry, looked up): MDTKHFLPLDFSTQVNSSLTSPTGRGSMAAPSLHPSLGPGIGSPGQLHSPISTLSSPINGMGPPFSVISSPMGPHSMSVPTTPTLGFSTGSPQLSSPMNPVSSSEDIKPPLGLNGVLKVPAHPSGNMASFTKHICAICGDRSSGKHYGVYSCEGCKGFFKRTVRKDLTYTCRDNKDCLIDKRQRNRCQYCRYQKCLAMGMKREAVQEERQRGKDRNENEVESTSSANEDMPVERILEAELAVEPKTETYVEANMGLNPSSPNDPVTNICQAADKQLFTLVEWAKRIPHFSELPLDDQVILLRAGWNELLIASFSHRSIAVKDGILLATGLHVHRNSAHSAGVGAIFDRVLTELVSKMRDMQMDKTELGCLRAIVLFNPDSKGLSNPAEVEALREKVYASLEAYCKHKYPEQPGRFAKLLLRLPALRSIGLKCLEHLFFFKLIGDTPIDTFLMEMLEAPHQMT
Summary of the method: as §1

[14] = qHTS assay for small molecule disruptors of the mitochondrial membrane potential - 1 hr assay (AID 651754; calls by dose curve; further: on the % scale 0 is the no-effect control and ±100 the full control effect; nearly all actives have a fitted effect of over 35% in size); details: series mostly up to 92.2 µM
Summary of the method: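 In this qHTS format, a 1 hr compound treatment of HepG2 cells precedes Mito-MPS staining, and membrane potential is judged from aggregate (red) against monomer (green) fluorescence intensity.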

[15] = qHTS assay for small molecule disruptors of the mitochondrial membrane potential - 5 hr assay (AID 651755; calls by dose curve; further: on the % scale 0 is the no-effect control and ±100 the full control effect; nearly all actives have a fitted effect of over 40% in size); details: JC-1-type ratio dye; series mostly up to 92.2 µM
Summary of the method: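 Read-out: ratiometric Mito-MPS fluorescence, green monomer (ex 490/em 535) vs red mitochondrial aggregate (ex 540/em 590). HepG2 cells treated 5 hr at 37C before 30 min dye loading.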

[16] = target: Tumor necrosis factor (Homo sapiens) (UniProt P01375); assay: qHTS assay to identify small molecules that stimulate Tumor Necrosis Factor-alpha (TNF-alpha) secretion (AID 651757; active means well fitted curve in the direction sought with a large enough effect in the signal ratio; the % refers to the signal ratio; further: 0% is about no effect); details: Human cells, HTRF 665/615 ratio; series mostly up to 92.2 µM
Sequence of Tumor necrosis factor (Homo sapiens) (P01375 whole entry, looked up): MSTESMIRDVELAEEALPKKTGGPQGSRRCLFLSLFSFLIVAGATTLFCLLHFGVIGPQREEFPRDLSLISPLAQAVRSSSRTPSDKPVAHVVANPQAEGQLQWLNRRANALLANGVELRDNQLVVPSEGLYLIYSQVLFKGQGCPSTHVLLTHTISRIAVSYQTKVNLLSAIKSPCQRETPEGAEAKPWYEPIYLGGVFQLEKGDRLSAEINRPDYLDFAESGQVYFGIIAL
Summary of the method: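 Using 3000 THP-1 cells per well, compounds and controls were applied for 17 hrs at 37 C. Detection followed with two labeled anti-TNF-alpha antibodies (cryptate donor, XL665 acceptor) for 3 hr at room temperature, measured by TR-FRET.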

[17] = qHTS assay to identify small molecules that stimulate interleukin-8 (IL-8) secretion (AID 651758; active means well fitted activation curve with a large enough effect in the signal ratio; the % refers to the signal ratio; further: 0% is about no effect); details: HTRF ratio (665/615); series mostly up to 92.2 µM
Summary of the method: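 Compounds are added to THP-1 cells (2000 per well) and left 16 hrs at 37 C. A labeled anti-IL-8 antibody pair is then added, and IL-8 secretion is measured by time-resolved FRET after 1-3 hrs at room temperature.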

[18] = qHTS assay for environmental chemicals that activate the Aryl hydrocarbon Receptor (AhR) signaling pathway (AID 651777); details: 1A2-DRE human hepatoma cells, luciferase, 24 h; stronger effect = higher value; further: % of control where 0% means no effect; nearly all actives have a fitted effect of over 15% in size
Summary of the method: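 Human hepatoma 1A2-DRE cells, stably carrying a dioxin response element and CYP1A2 promoter driving luciferase, were exposed to compounds for 24 hr at 37 C and 5% CO2. Luciferase signal was then read after 30 min One-Glo at room temperature.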

[19] = target: Peroxisome proliferator-activated receptor alpha (Homo sapiens) (UniProt Q07869); assay: qHTS assay for small molecule agonists of the peroxisome proliferator-activated receptor alpha (PPARalpha) signaling pathway (AID 651778); details: PathHunter PPARalpha complementation, chemiluminescence, 6 h; stronger effect = higher value; further: % of control where 0% means no effect
Sequence of Peroxisome proliferator-activated receptor alpha (Homo sapiens) (Q07869 whole entry, looked up, the tested form may be a part): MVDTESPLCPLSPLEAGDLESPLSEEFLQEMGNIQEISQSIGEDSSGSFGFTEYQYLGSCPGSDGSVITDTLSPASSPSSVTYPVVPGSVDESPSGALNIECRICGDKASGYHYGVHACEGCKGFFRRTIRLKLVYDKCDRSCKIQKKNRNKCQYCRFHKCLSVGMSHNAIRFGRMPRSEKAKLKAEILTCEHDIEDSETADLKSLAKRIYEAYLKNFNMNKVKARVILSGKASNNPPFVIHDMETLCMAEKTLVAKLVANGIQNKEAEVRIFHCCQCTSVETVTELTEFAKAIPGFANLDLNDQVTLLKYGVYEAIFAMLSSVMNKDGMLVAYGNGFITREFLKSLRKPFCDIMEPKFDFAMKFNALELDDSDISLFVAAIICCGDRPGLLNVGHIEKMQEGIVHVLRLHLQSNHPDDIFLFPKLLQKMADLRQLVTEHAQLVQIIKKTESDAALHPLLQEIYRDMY
Summary of the method: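 Enzyme-fragment complementation assay in which ligand-bound PPARalpha translocates and forms an active enzyme that generates chemiluminescence. Cells were plated overnight, exposed to compound for 6 hr at 37 C, and then given detection reagent for 60 min at room temperature.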

[20] = target: Nuclear receptor subfamily 1 group I member 2 (Rattus norvegicus) (UniProt Q9R1A7); assay: qHTS assay for small molecule activators of the rat pregnane X receptor (rPXR) signaling pathway (AID 651751; call rule not given here; further: 0% is about no effect); details: rPXR reporter cells, luciferase (One-Glo), 24 h
Sequence of Nuclear receptor subfamily 1 group I member 2 (Rattus norvegicus) (Q9R1A7 whole entry, looked up): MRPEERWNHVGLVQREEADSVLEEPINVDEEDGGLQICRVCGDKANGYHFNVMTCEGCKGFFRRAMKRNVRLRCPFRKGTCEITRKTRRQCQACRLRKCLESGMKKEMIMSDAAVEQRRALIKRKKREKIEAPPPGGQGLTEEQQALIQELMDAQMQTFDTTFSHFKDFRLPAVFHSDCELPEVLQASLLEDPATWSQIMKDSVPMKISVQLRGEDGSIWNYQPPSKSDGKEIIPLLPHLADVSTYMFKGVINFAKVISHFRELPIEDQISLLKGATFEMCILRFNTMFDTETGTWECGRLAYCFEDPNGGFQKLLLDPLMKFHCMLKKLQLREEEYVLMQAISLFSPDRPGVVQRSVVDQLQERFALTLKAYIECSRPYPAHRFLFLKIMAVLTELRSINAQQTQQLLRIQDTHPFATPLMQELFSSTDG

CN(C)CCOC(c1ccccc1)c1ccccc1 (tested in a mixture with another compound)
3.3%: max response [12]
inactive: outcome [1] | outcome [2] | outcome [3] | outcome [4] | outcome [5] | outcome [6] | outcome [7] | outcome [8] | outcome [9] | activation [10] 1.99% | outcome [11] | max response [13] -6.76% | outcome [14] | outcome [15] | outcome [16] | outcome [17] | activation [18] 0.508% | max response [19] 0.237% | max response [20] -6.62%
